The campaign covered roughly 410,000 compounds. About 18,000 (4.4%) were called active. About 7% were inconclusive and are not listed. The sample as a whole holds a higher share of actives than the screen did. Unmarked numbers belong to inactive results. No stated cut-off is given here; in the data, active means activity change below about -60%; inconclusive means no clear call, values can overlap the other calls; inactive means above about -39%.

The results in this text go back to PubChem BioAssay AID1259415 (National Center for Advancing Translational Sciences (NCATS), 2018).
On the % scale 0 is the no-effect control and ±100 the full control effect.

The test can be described thus: qHTS Assay for inhibitors of the human cytomegalovirus (HCMV). Conditions: HFF cells, HCMV-luciferase reporter, 72 h; at 57.5 µM; stronger effect = lower value. Put shortly: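 HFF cells seeded 16 h at 37C, treated with compounds, infected with luciferase-reporter HCMV at MOI 1 PFU/cell; luciferase read at 72 h post infection, normalized to buffer-only and Salinomycin controls.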
As for `CC(C)CCN1CCN=C1N(C)C`, the activity change, negative = inhibition is 3.25%.

In the case of `Cc1c(NC(=O)c2cc(=O)c3ccccc3o2)c(=O)n(-c2ccccc2)n1C`, the activity change, negative = inhibition was 2.18%.

Consider `O=C(COc1ccc(Cl)cc1)Nc1ccc(-c2nc3cc(Cl)ccc3o2)c(O)c1`, for which the activity change, negative = inhibition is 71.6%.

In the case of `O=C(C1CCC1)N1C[C@H]2[C@@H](c3ccccc31)[C@@H](CO)N2C(=O)c1ccccc1F`, the activity change, negative = inhibition was 27.8%.

For the compound `Cc1ccc(C(=O)NNC(=O)c2ccncc2)cc1S(=O)(=O)N1CCCCC1`, the activity change, negative = inhibition is -15.8%.

In the case of `Cc1ccc(NS(=O)(=O)c2ccc3c(c2)CC(=O)N3)cc1Cl`, the activity change, negative = inhibition was 7.34%.

With `CCC(C)(O)C(=O)OC1C(=O)OC2CC3C(C)=CC(=O)C(O)C3(C)C3C4(O)OCC23C1C(C)C4O` (configuration not stated), the activity change, negative = inhibition was -96.7% (active).

Turning to `CCC[C@H]1CCCC/C=C\CCCC(=O)OCCN1C(=O)OC(C)(C)C`, the activity change, negative = inhibition was -71.3% (active).

In the case of `Cc1cccc(Cn2c(SCc3ccc(C(=O)N4CCC(C)CC4)cc3)nc3ccncc32)c1`, the activity change, negative = inhibition was -62.6% (active).

For `COC(=O)Cc1[nH]n(-c2nc3ccccc3s2)c(=O)c1C(C)=Nc1ccc(OC)cc1`, the activity change, negative = inhibition is -94.3% (active).

For `Cc1ccc(N2CC(c3nnc(Cc4ccccc4Cl)o3)CC2=O)cc1` (configuration not stated), the activity change, negative = inhibition was -8.78%.

Consider `CCN(CC(=O)Nc1cccc(S(N)(=O)=O)c1)Cc1nc2ccccc2c(=O)[nH]1`, for which the activity change, negative = inhibition was -27.6%.

For `O=C(NCCc1ccccc1)c1ccc2c(c1)N(Cc1ccccc1)C(=O)c1ccccc1S2(=O)=O`, the activity change, negative = inhibition is 3.01%.

On to `CCOc1ccccc1NC(=O)CCn1cnnn1`, for which the activity change, negative = inhibition was -4.13%.

Take `COc1ccc(-n2c(SCC(=O)Nc3ccc(Cl)c(C)c3)nc3n[nH]c(C)c3c2=N)cc1`: the activity change, negative = inhibition was 0%.

On to `COc1cccc(-n2c(=O)c3c(C)c(C(=O)N(C)C)sc3n(Cc3cccc(C)c3)c2=O)c1`, for which the activity change, negative = inhibition is -2.38%.

Turning to `COc1cc(/C=C/c2ccc(/C=C/c3cc(OC)c(OC)c(OC)c3)cc2)cc(OC)c1OC`, the activity change, negative = inhibition is -35.4%.

For `Cc1ccc(NC2=C(c3ccc(C(F)(F)F)cc3)C(=O)c3ccccc32)cc1F`, the activity change, negative = inhibition is -26.8%.

In the case of `COc1ccc(CC(=O)Nc2ccc(-c3nc4ccccc4s3)c(C)c2)cc1`, the activity change, negative = inhibition is 52.5%.

On to `COc1ccc(C2Nc3ccccc3C(=O)N2c2ccc(Cl)cc2)cc1Cn1cc([N+](=O)[O-])cn1` (configuration not stated), for which the activity change, negative = inhibition was 8.39%.

`COc1cc(C)ccc1OCCSc1nc2ccc(NC(=O)c3ccc(C)cc3)cc2s1`: the activity change, negative = inhibition was 24.3%.

With `Cc1cc(C)n(CC(=O)Nc2ccc([N+](=O)[O-])cc2)n1`, the activity change, negative = inhibition was -4.15%.

Consider `CCN(c1ccc(Cl)cc1)S(=O)(=O)c1nnc(NC(=O)c2ccco2)s1`, for which the activity change, negative = inhibition is 39.9%.

For `Cn1cnc(C(F)(F)F)c1-c1ccc([N+](=O)[O-])cc1`, the activity change, negative = inhibition was -9.95%.

Consider `COc1ccc(NC(=O)c2cc(=O)[nH]c3ccccc23)cc1S(=O)(=O)N1CCOCC1`, for which the activity change, negative = inhibition was 9.13%.

Regarding `O=C(O)c1ccc(CSc2nc3cccnc3n2Cc2cccc(F)c2)cc1`, the activity change, negative = inhibition is 40.5%.

For `Cn1c(SCc2c(F)cccc2Cl)nnc1-c1cnccn1`, the activity change, negative = inhibition is -2.73%.

As to `c1nnc2c3c4c(sc3ncn12)CCC4`, the activity change, negative = inhibition was -65.9% (active).

For the compound `c1ccc(Cn2nnc3c(NCC4CC4)ncnc32)cc1`, the activity change, negative = inhibition is 30.2%.

`COc1ccc(C(=O)N2CCCCC2C(=O)Nc2ccc(-n3nc(C)cc3C)cc2)o1` (configuration not stated): the activity change, negative = inhibition is 7.64%.

For the compound `Cc1[nH]c2ccccc2c1[N+](=O)[O-]`, the activity change, negative = inhibition is 6.63%.

`O=C(NCCCO)c1nn(-c2ccc(Cl)cc2)nc1CO`: the activity change, negative = inhibition was -7.65%.

Turning to `Cc1cc2oc(=O)cc(CN(C)Cc3ccc(OC(F)F)cc3)c2cc1Cl`, the activity change, negative = inhibition was 26.8%.

In the case of `COc1ccc(-c2csc(NC(=O)c3ccc(N4C(=O)CCC4=O)cc3)n2)cc1OC`, the activity change, negative = inhibition is -70.7% (active).

Consider `Cn1c(=O)c(C(=O)O)nn(-c2ccccc2)c1=O`, for which the activity change, negative = inhibition was -0.182%.

`O=C(c1n[nH]c2c1CCC2)N1CCCC(Nc2cccc(F)c2)C1` (configuration not stated): the activity change, negative = inhibition was 9.79%.

Turning to `CCOc1ccc2c(=O)c(-c3ccc4c(c3)OCCCO4)c(C)oc2c1`, the activity change, negative = inhibition was 20.1%.

As for `Cc1ccc(C)c(NC(=O)c2ccc(OC(=O)c3ccco3)cc2)c1`, the activity change, negative = inhibition is 71.3%.

Regarding `COC(=O)c1ccc(NC(=O)c2cc(S(=O)(=O)N3CCC(C)CC3)cn2C)cc1`, the activity change, negative = inhibition is -7.89%.

Turning to `CCOC(=O)c1c(NC(=O)/C(C#N)=C/c2ccccc2)sc2c1CCC2`, the activity change, negative = inhibition is 2.23%.

With `Cc1ccc2cc(CCNC(=O)c3c(-c4ccccc4Cl)noc3C)c(=O)[nH]c2c1`, the activity change, negative = inhibition was -94.6% (active).

For `O=C(NC1(C(F)(F)F)NC(=O)N(Cc2cccnc2)C1=O)c1ccccc1Cl` (configuration not stated), the activity change, negative = inhibition is -16%.

As to `C=CCOc1ccc(C(=O)Nc2ccccc2C(=O)N2CCCC2)cc1`, the activity change, negative = inhibition is 3.09%.

Turning to `COc1ccc(NC(=O)CCCN2C(=O)CCn3nc(-c4cn(C)c5ccccc45)cc32)cc1OC`, the activity change, negative = inhibition was -28.9%.

As to `CC1CCCCC1NC(=O)CSc1nnc(N)s1` (configuration not stated), the activity change, negative = inhibition is 41.4%.

Take `Cc1ccc(-c2csc(NC3OC(=O)c4ccccc43)n2)cc1` (configuration not stated): the activity change, negative = inhibition was 0% (active).

`CCN(CC)c1ccc(NC(=O)CN2CCN(CC(=O)Nc3ccc(Cl)cc3)CC2)cc1`: the activity change, negative = inhibition is 18%.

With `Cc1ccccc1OCCOc1ccc([N+](=O)[O-])cc1/C=N/n1cnnc1`, the activity change, negative = inhibition is -98.2% (active).

As to `COc1cc2c(cc1OC)C(/C=C/c1ccco1)=NCC2`, the activity change, negative = inhibition was -61.3% (active).

In the case of `COc1cccc(NC(=O)C2C(c3ccccc3)C2(Cl)Cl)c1` (configuration not stated), the activity change, negative = inhibition is -32.5%.

`COc1ccccc1C(=O)Nc1c(C(=O)Nc2ccc(C)cc2)oc2ccccc12`: the activity change, negative = inhibition is 14.6%.

For `CCN(Cc1nc2ccccc2c(=O)[nH]1)Cc1cc(=O)oc2cc(C)c(C)cc12`, the activity change, negative = inhibition is 17.8%.

Turning to `O=c1c2ccccc2n(Cc2cccc(Cl)c2)c(=O)n1Cc1ccccc1`, the activity change, negative = inhibition is -14.5%.

Turning to `CC(=O)c1c(C)n(S(=O)(=O)c2ccc(Cl)cc2)c2ccc(NS(=O)(=O)c3ccc(Cl)cc3)cc12`, the activity change, negative = inhibition was 1.89%.

`Fc1ccc(CN2CCc3nc(Nc4ccccc4)ncc3C2)cc1F`: the activity change, negative = inhibition was -18.4%.

For the compound `O=C1/C(=C/c2ccc(F)cc2)SC(=S)N1CCCC(=O)N1CCCCC1CCO` (configuration not stated), the activity change, negative = inhibition is -100% (active).

`CCc1ccccc1NC(=O)CN(C)S(=O)(=O)c1ccc2c(c1)c(=O)n(C)c(=O)n2C`: the activity change, negative = inhibition is 14.6%.
